{
  "source": "PubChem BioAssay AID1508622",
  "about": "(National Center for Advancing Translational Sciences (NCATS), 2021)",
  "note": "Some structures have more than one record in an assay (separate samples or runs), and their calls can disagree. Activity calls are given as the source filed them. Where a call stands in place of a potency, no number is given. Calls follow the shape of the dose curve; as a rule, active = well fitted activation curve with a large enough effect; inconclusive = small, poorly fitted or top-dose-only effect; inactive = no such curve, though single readings can be large or run the other way. Potency is read from the fitted curve at half-maximal effect.",
  "data": [
    {"assay": "Confirmatory qHTS for Identification of Small Molecule Activators of Huntingtin-Antisense Promoter Activity", "conditions": "HEK293 HTT-AS promoter firefly luciferase reporter, 24 h; series mostly up to 57.5 µM", "outline": "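HEK293 luciferase reporter cells, 2,500/well, cultured 24 h, then exposed to compounds at up to 57.5 uM final for 24 h at 37C. Firefly luciferase luminescence read; normalized to vehicle (0%) and zero RLU (-100%).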", "values": [
      {"molecule": "COc1ccc([C@@H]2CNC(=O)C2)cc1OC1CCCC1", "Potency": "inactive"},
      {"molecule": "CC1CCCCN1C(=O)CSc1nc2ccccc2nc1Cc1ccc(Cl)cc1", "note": "(centres undefined)", "Potency": "inactive"},
      {"molecule": "CCc1ccc(CNC(=O)c2cc3cc(S(=O)(=O)N4CCCCC4)ccc3n2C)cc1", "Potency": "inactive"},
      {"molecule": "COc1ccc(NC(=O)CSc2oc(-c3cccs3)nc2S(=O)(=O)c2ccccc2)c(OC)c1", "Potency": "inactive"},
      {"molecule": "COc1cccc(NC(CNS(=O)(=O)c2ccc(Cl)cc2)c2ccccc2)c1", "note": "(centres undefined)", "Potency": "inactive"},
      {"molecule": "COC(=O)C1CCN(S(=O)(=O)c2ccc(N3CCCCS3(=O)=O)cc2)CC1", "Potency": "inactive"},
      {"molecule": "CCc1ccc(OC(C)C(=O)N2CCC(c3nc4ccccc4s3)CC2)cc1", "note": "(centres undefined)", "Potency": "inactive"},
      {"molecule": "CCc1ccc(-n2nc(C)c3c(C(=O)Nc4cccc(C(F)(F)F)c4)cc(C)nc32)cc1", "Potency": "inactive"},
      {"molecule": "COC(=O)[C@]12CCC(C)(C)C[C@@H]1[C@@H]1C(=O)C=C3[C@@]4(C)C=C(C#N)C(=O)C(C)(C)[C@@H]4CC[C@@]3(C)[C@]1(C)CC2", "Potency": "inactive"},
      {"molecule": "CCOc1ccc(S(=O)(=O)NCCc2csc(-c3ccc(Cl)cc3)n2)cc1", "Potency": "inactive"},
      {"molecule": "Cc1ccc(Cl)cc1N(C)C(=O)C1CCCN(c2ncnc3onc(-c4ccc(F)cc4)c23)C1", "note": "(centres undefined)", "Potency": "inactive"},
      {"molecule": "COc1ccc(-c2nc3sc(CCNS(=O)(=O)c4ccc(F)c(C)c4)c(C)n3n2)cc1", "Potency": "inactive"},
      {"molecule": "CCCS(=O)(=O)NCCc1sc2nc(-c3ccc(F)cc3)nn2c1C", "Potency": "inactive"},
      {"molecule": "O=C(CN(c1cccc(C(F)(F)F)c1)S(=O)(=O)c1ccccc1)Nc1cccc(Cl)c1", "Potency": "inactive"},
      {"molecule": "Cc1oc(-c2ccc(Cl)cc2)nc1CN1CCCC(C(=O)NCCc2ccccc2)C1", "note": "(centres undefined)", "Potency": "inactive"},
      {"molecule": "CCOc1ccc(NCc2cccn2-c2nnc(N3CCC(C(=O)NCCc4ccc(OC)c(OC)c4)CC3)s2)cc1", "Potency": "inactive"},
      {"molecule": "Cc1ccccc1OCC(=O)NCC(c1ccc(Cl)cc1)N1CCOCC1", "note": "(centres undefined)", "Potency": "inactive"},
      {"molecule": "COc1ccc(-c2nc(CSCC(=O)NCCc3ccc(OC)c(OC)c3)c(C)o2)cc1", "Potency": "inactive"},
      {"molecule": "O=C(CCCCCCC(=O)Nc1ccccc1)NO", "Potency": "19 µM (active) and inactive"},
      {"molecule": "COc1ccccc1N1CCN(C(=O)C2CCCN(S(=O)(=O)c3ccc4c(c3)CCCN4C(C)=O)C2)CC1", "note": "(centres undefined)", "Potency": "inactive"},
      {"molecule": "CC(=O)Nc1cccc(NC(=O)CSc2nccn2Cc2ccccc2)c1", "Potency": "inactive"},
      {"molecule": "O=C(NCC(c1ccc2c(c1)OCO2)N1CCN(c2ccc(F)cc2)CC1)c1cccc([N+](=O)[O-])c1", "note": "(centres undefined)", "Potency": "inactive"},
      {"molecule": "CCOC(=O)c1cc(-c2ccccc2)n(CCCC(=O)Nc2ccc(CC)cc2)c1C", "Potency": "inactive"},
      {"molecule": "COc1ccc(-c2noc(N3CCN(c4cccc(Cl)c4)CC3)n2)cc1OC", "Potency": "inactive"},
      {"molecule": "COc1cccc(-c2nc(CS(=O)CC(=O)N3CCN(c4cccc(C(F)(F)F)c4)CC3)c(C)o2)c1", "note": "(centres undefined)", "Potency": "inactive"},
      {"molecule": "O=C(Nc1nc2cccc(-c3ccc(CN4CCS(=O)(=O)CC4)cc3)n2n1)C1CC1", "Potency": "8.49 µM (active)"},
      {"molecule": "O=C(NCCn1cc(SCc2ccccc2)c2ccccc21)c1cccs1", "Potency": "inactive"},
      {"molecule": "CCCCN1CC(c2nc3ccccc3n2CCCCOc2ccccc2C)CC1=O", "note": "(centres undefined)", "Potency": "inactive"},
      {"molecule": "COc1cc(OC)c(OC)cc1CN1CCc2nc(N3CCN(c4ncccn4)CC3)ncc2C1", "Potency": "inactive"},
      {"molecule": "CCN(c1ccccc1)S(=O)(=O)c1c(-c2ccc(C)cc2)csc1C(=O)OC", "Potency": "inactive"},
      {"molecule": "Cc1ccccc1-c1ccnc2c(-c3ccc(F)cc3)c(C)nn12", "Potency": "inactive"},
      {"molecule": "CCSc1ncc(Cl)c(C(=O)Nc2ccc(S(=O)(=O)N3CCCCC3)cc2)n1", "Potency": "inactive"},
      {"molecule": "Cc1ccc(-c2cc(N)n(Cc3cccc(Cl)c3)n2)cc1", "Potency": "inactive"},
      {"molecule": "Cc1ccc(NC(=O)Cn2cc(S(=O)(=O)Cc3ccccc3)c3ccccc32)cc1C", "Potency": "inactive"},
      {"molecule": "O=C(CSc1nc(-c2cccc(F)c2)[nH]c1-c1ccccc1)Nc1ccc2c(c1)OCCO2", "Potency": "inactive"},
      {"molecule": "CCc1nnc(NC(=O)c2nc(S(=O)(=O)Cc3cccc(C)c3)ncc2Cl)s1", "Potency": "inactive"},
      {"molecule": "O=C(CSc1ccc(-c2ccccn2)nn1)Nc1ccc(F)c(F)c1", "Potency": "inactive"},
      {"molecule": "Cn1cnc(=N)c2[nH]cnc21", "Potency": "inactive"},
      {"molecule": "COc1ccccc1C(=O)NCCSc1c(C)[nH]c2ccccc12", "Potency": "inactive"}
    ]}
  ]
}
